Data from publication PMC11062922 (Nature Chemical Biology, 2023).
Read-outs that look alike come from different tables or passages of the source.

What was measured:
Parameters in all cases: species or system human, MV4-11 + K-562 + COLO205 + SK-N-BE2 + OVCAR-8
RIOK2 = settings: read-out: apparent Kd; compound concentrations:100 nM and 1000 nM (sheet 'Samples'); n = 1
EGFR = settings: read-out: apparent Kd, compound concentrations: 100 nM and 1000 nM (sheet 'Samples'), n = 1
FRK = settings: read-out: apparent Kd, compound concentrations: 100 nM and 1000 nM (sheet 'Samples'), n = 1
LYN = settings: read-out: apparent Kd, compound concentrations: 100 nM and 1000 nM (sheet 'Samples'), n = 1
SRC = settings: read-out: apparent Kd, compound concentrations: 100 nM and 1000 nM (sheet 'Samples'), n = 1
CSK = settings: read-out: apparent Kd, compound concentrations: 100 nM and 1000 nM (sheet 'Samples'), n = 1
DDR1 = settings: read-out: apparent Kd, n = 1
ACAD11 = settings: read-out: apparent Kd, n = 1
ACVR1B = settings: read-out: apparent Kd, compound concentrations: 100 nM and 1000 nM (sheet 'Samples'), n = 1
AKT1 = settings: read-out: apparent Kd, n = 1
DYRK1A = settings: read-out: apparent Kd; compound concentrations:100 nM and 1000 nM (sheet 'Samples'); n = 1
FLT3 = settings: read-out: apparent Kd, n = 1
GSK3A = settings: read-out: apparent Kd; compound concentrations:100 nM and 1000 nM (sheet 'Samples'); n = 1
GSK3B = settings: read-out: apparent Kd; compound concentrations: 100 nM and 1000 nM (sheet 'Samples'), CATDS: 5.9931823260346899E-2; n = 1
ZAK = settings: read-out: apparent Kd; compound concentrations: 100 nM and 1000 nM (sheet 'Samples'), CATDS: 3.4947671861574499E-2; n = 1
ACVR1 = settings: read-out: apparent Kd, compound concentrations: 100 nM and 1000 nM (sheet 'Samples'), n = 1
AKT2 = settings: read-out: apparent Kd, n = 1
SIK2 = settings: read-out: apparent Kd; compound concentrations: 100 nM and 1000 nM (sheet 'Samples'), CATDS: 4.4020639379416998E-2; n = 1
[1] = compound concentrations:100 nM and 1000 nM (sheet 'Samples')

COc1cc(/C=N/Nc2ncnc3[nH]ncc23)ccc1O [GW578748X]
potency estimated from few doses (RIOK2): 1.6 µM

COc1cc2nccc(Nc3ccc(Oc4ccccc4)cc3)c2cc1OC.Cl [GI261656A]
potency estimated from few doses (EGFR; CATDS: 3.8994788715485701E-2): 2.36 µM
potency estimated from few doses (FRK; CATDS: 5.3958789023196299E-2): 0.47 µM
potency estimated from few doses (LYN; CATDS: 7.8976671860543801E-2): 0.16 µM
potency estimated from few doses (SRC; CATDS: 5.79534996745752E-2): 0.372 µM

NS(=O)(=O)CCc1cccc(Nc2nccc(-c3c(-c4cccc(NC(=O)c5c(F)cccc5F)c4)nn4ccccc34)n2)c1 [GSK336735A]
potency estimated from few doses (CSK; CATDS: 5.7355343721703998E-2): 1.22 µM
potency estimated from few doses (DDR1; compound concentrations: 100 nM and 1000 nM (sheet 'Samples'), CATDS: 5.2826618660154298E-2): 1.57 µM
potency estimated from few doses (EGFR; CATDS: 5.3399275908321601E-2): 1.52 µM
potency estimated from few doses (LYN; CATDS: 7.1175193729883096E-2): 0.72 µM

COc1ccc(-c2nc3n(c2-c2ccncc2)CCC3)cc1.COc1ccc(-c2nc3n(c2-c2ccncc2)CCC3)cc1.O=S(=O)(O)O.O=S(=O)(O)O [SKF-104493-B2]
potency estimated from few doses (ACAD11; compound concentrations: 100 nM and 1000 nM (sheet 'Samples'), CATDS: 0.103649602140053): 2.1 µM
potency estimated from few doses (ACVR1B; CATDS: 0.14344642008730599): 1.03 µM
potency estimated from few doses (AKT1; compound concentrations: 100 nM and 1000 nM (sheet 'Samples'), CATDS: 9.7335035775878098E-2): 2.5 µM

N#Cc1cccc(Nc2nccc(-c3cnn4ncccc34)n2)c1 [GW778894X]
potency estimated from few doses (ACAD11; [1]): 0.228 µM
potency estimated from few doses (DYRK1A): 0.0359 µM
potency estimated from few doses (FLT3; [1]): 0.137 µM
potency estimated from few doses (GSK3A): 0.0283 µM
potency estimated from few doses (GSK3B): 0.0212 µM
potency estimated from few doses (RIOK2): 0.0753 µM

CC(=O)N1CCN(c2ccc(Nc3nccc(-c4sc(C(C)C)nc4-c4cccc(NS(=O)(=O)c5cccc(Cl)c5)c4)n3)cn2)CC1 [GSK1660437A]
potency estimated from few doses (CSK; CATDS: 5.27130468240418E-2): 0.741 µM
potency estimated from few doses (ZAK): 2.31 µM

O=S(=O)(CCOCc1ccc(-c2ccc3ncnc(Nc4ccc(OCc5cccc(F)c5)c(Cl)c4)c3c2)o1)c1ccccc1 [GW615311X]
potency estimated from few doses (ACAD11; compound concentrations: 100 nM and 1000 nM (sheet 'Samples'), CATDS: 2.2498747845654098E-2): 2.28 µM
potency estimated from few doses (ACVR1B; CATDS: 3.6359113991721197E-2): 0.818 µM
potency estimated from few doses (ACVR1; CATDS: 2.7247604336379499E-2): 1.43 µM
potency estimated from few doses (AKT2; compound concentrations: 100 nM and 1000 nM (sheet 'Samples'), CATDS: 2.19467490651379E-2): 2.45 µM
potency estimated from few doses (CSK; CATDS: 2.6624527430589399E-2): 1.51 µM
potency estimated from few doses (EGFR; CATDS: 3.2602064025644098E-2): 0.997 µM
potency estimated from few doses (FRK; CATDS: 2.9445586686104801E-2): 1.22 µM
potency estimated from few doses (SRC; CATDS: 2.9038399213399499E-2): 1.25 µM

Cc1cc(O)cc(C)c1/C=C/c1cncc(-c2nn[nH]n2)c1.Cl [GW441806A]
potency estimated from few doses (ACVR1; CATDS: 0.132778001486796): 0.0855 µM
potency estimated from few doses (SIK2): 1.54 µM

Nc1c(C(=O)c2ccccc2)cnn1-c1ccc(F)cc1 [RO1151246-000]
potency estimated from few doses (AKT1; [1]): 1.46 µM
potency estimated from few doses (AKT2; [1]): 1.8 µM
potency estimated from few doses (RIOK2): 1.7 µM

Cc1ccc(-n2nc(C(C)(C)C)cc2NC(=O)Nc2ccc(OCCN3CCOCC3)cc2)cc1 [BIRB0876BS]
potency estimated from few doses (DDR1; [1]): 0.607 µM

O=C1Nc2ccc(F)cc2/C1=C/c1ccc[nH]1 [RO0272148-000]
potency estimated from few doses (FLT3; compound concentrations: 100 nM and 1000 nM (sheet 'Samples'), CATDS: 0.86450810261160804): 0.0985 µM

COc1ccc(-c2ccncc2)cc1C(N)=O [GSK605714A]
potency estimated from few doses (ACAD11; compound concentrations: 100 nM and 1000 nM (sheet 'Samples'), CATDS: 0.66413142428119099): 0.619 µM
